# Data from PubChem BioAssay (NCATS).
# “And” between values parts separate entries of the source, which are not always exact repeats. Identical values can stand only once. Results filed as inconclusive are left out. The source made the active and inactive calls. Calls follow the shape of the dose curve; as a rule, active = well fitted curve in the direction sought with a large enough effect; inconclusive = small, poorly fitted or top-dose-only effect, or another doubt; inactive = no such curve, though single readings can be large; an effect the other way counts as inactive or inconclusive.
# Legend:
# [1] = Primary qHTS for inhibitors of nuclear receptor binding SET domain protein 2 (NSD2) in an isogenic RCH-ACV NSD2 p.E1099K mutant (9B) (AID 1645876); also: nearly all actives have a fitted effect of over 70% in size; also: potency is read from the fitted curve at half-maximal effect
# [2] = Primary qHTS for inhibitors of nuclear receptor binding SET domain protein 2 (NSD2) in an RCH-ACV wild type WT cells (2C) (AID 1645877); also: nearly all actives have a fitted effect of over 70% in size; also: potency is read from the fitted curve at half-maximal effect
# [3] = biological target: Rap guanine nucleotide exchange factor 3 (Homo sapiens) (UniProt O95398); assay: Confirmatory qHTS for antagonist of cAMP-regulated guanine nucleotide exchange factor 3 (EPAC1) (AID 1645880); also: nearly all actives have a fitted effect of over 55% in size; also: potency is read from the fitted curve at half-maximal effect
# Procedure, shortened: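 Nucleotide exchange uses 100 nM EPAC1, 250 nM RAP1B-BODIPY-GDP and 50 uM GDP, with compounds in a concentration-titration series. After 5 min at room temperature, fluorescence (480 nm ex/540 nm em) is read every 5 min for 30 min. Data are normalized to control ATA and DMSO.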
# [4] = biological target: Rap guanine nucleotide exchange factor 3 (Homo sapiens) (UniProt O95398); assay: Confirmatory qHTS for agonist of cAMP-regulated guanine nucleotide exchange factor 3 (EPAC1) (AID 1645881);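 also: EPAC1 catalysed release of BODIPY-GDP from Rap1B seen as fluorescence loss; nearly all actives have a fitted effect of over 75% in size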
# [5] = biological target: Rap guanine nucleotide exchange factor 4 (Homo sapiens) (UniProt Q8WZA2); assay: Confirmatory qHTS for agonist of cAMP-regulated guanine nucleotide exchange factor 4 (EPAC2) (AID 1645884);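 also: nucleotide exchange releases bodipy-GDP from Rap1 and this lowers its fluorescence; nearly all actives have a fitted effect of over 65% in size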
# [6] = biological target: Rap guanine nucleotide exchange factor 4 (Homo sapiens) (UniProt Q8WZA2); assay: Confirmatory qHTS for antagonist of cAMP-regulated guanine nucleotide exchange factor 4 (EPAC2) (AID 1645885); also: nearly all actives have a fitted effect of over 25% in size
# [7] = biological target: Rap guanine nucleotide exchange factor 3 (Homo sapiens) (UniProt O95398); assay: Counterscreen qHTS for agonist of cAMP-regulated guanine nucleotide exchange factor 3 (EPAC1) (AID 1645889); also: nearly all actives have a fitted effect of over 40% in size
# Procedure, shortened: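 Measured: fluorescence of BODIPY-GDP bound to Rap1B, which falls as exchange proceeds. Conditions include 50 uM competing GDP, 5 and 30 min reads, and a later cAMP challenge for antagonist detection.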
# Sequence of Rap guanine nucleotide exchange factor 3 (Homo sapiens) (O95398 whole entry, looked up): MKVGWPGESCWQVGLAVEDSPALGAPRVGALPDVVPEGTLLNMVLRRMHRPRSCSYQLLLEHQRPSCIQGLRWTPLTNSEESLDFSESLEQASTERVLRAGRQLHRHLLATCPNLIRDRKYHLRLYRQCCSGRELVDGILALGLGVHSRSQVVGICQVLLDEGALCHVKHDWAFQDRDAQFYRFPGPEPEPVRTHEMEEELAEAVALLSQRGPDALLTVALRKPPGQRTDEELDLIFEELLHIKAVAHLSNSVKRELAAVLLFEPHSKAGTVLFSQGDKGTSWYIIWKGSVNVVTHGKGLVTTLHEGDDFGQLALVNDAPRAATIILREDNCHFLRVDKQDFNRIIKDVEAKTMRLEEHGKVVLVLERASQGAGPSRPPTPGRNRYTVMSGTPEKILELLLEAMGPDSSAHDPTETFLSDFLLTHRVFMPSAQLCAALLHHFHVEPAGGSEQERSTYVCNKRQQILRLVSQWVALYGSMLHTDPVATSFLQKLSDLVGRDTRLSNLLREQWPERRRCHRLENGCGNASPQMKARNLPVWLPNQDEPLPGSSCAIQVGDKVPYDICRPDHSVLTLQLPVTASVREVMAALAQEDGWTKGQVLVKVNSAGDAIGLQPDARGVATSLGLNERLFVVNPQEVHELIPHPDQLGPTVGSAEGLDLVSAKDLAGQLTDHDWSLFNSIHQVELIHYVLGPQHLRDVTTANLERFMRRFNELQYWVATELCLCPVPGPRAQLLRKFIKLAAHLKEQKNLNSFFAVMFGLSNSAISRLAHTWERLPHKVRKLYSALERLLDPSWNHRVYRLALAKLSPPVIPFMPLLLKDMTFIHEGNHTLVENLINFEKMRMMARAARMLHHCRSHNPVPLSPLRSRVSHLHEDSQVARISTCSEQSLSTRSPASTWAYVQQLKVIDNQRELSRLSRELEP
# Sequence of Rap guanine nucleotide exchange factor 4 (Homo sapiens) (Q8WZA2 whole entry, looked up): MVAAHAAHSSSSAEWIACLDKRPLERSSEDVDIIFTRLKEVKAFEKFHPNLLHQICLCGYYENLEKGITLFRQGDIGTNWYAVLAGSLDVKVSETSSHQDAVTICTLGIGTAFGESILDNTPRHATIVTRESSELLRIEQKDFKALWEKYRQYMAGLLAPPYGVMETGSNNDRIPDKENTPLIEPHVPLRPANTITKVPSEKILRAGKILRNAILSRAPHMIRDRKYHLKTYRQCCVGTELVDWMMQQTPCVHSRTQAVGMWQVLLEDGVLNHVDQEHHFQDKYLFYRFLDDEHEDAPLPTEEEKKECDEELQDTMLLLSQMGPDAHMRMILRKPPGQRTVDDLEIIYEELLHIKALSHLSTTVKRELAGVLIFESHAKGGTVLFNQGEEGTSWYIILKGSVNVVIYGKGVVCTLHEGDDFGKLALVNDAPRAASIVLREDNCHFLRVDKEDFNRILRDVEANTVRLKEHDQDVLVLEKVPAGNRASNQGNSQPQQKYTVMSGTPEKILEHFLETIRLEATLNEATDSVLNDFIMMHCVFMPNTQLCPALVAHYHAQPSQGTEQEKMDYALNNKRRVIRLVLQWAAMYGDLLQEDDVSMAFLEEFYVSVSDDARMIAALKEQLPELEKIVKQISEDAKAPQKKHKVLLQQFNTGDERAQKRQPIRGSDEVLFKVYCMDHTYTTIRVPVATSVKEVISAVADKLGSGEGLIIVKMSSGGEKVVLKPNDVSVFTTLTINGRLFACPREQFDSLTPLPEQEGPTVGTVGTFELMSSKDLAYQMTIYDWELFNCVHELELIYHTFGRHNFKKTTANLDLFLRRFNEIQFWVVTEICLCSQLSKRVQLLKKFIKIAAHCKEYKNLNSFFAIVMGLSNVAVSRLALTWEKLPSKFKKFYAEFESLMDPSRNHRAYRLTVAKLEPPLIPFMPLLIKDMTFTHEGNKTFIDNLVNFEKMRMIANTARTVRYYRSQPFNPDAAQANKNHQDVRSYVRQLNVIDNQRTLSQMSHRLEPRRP
smiles,measurement,setting,value
COc1c2c(nc3occc13)C(CC=C(C)C)(OC)C(O)CC2 (configuration not stated),Potency,[1],inactive
C=C1C(=O)OC2/C=C(\C)CC/C=C(\C)CC(OC(C)=O)C12 (configuration not stated),Potency,[1],12.9 µM (active)
same,Potency,[2],6.49 µM (active)
COC1=CC(=O)O/C1=C(/OC)[C@@H]1O[C@H]1c1ccccc1,Potency,[2],18.3 µM (active)
CS(=O)(=O)Nc1cc2occ(NC=O)c(=O)c2cc1Oc1ccccc1,Potency,[1],inactive
same,Potency,[2],inactive
C=CCNC1=C2C[C@@H](C)C[C@H](OC)[C@H](O)[C@@H](C)/C=C(\C)[C@H](OC(N)=O)[C@@H](OC)/C=C\C=C(/C)C(=O)NC(=CC1=O)C2=O,Potency,[1],3.32 µM (active)
same,Potency,[2],2.63 µM (active)
Cc1cc(-c2ncc(-c3cccnc3)cc2/C=C/c2ccccc2)cnc1-c1cccnc1,Potency,[1],inactive
same,Potency,[2],inactive
COc1ccc(C2(CNC(=O)c3ccc(NC(=O)c4ccco4)cc3)CCOCC2)cc1,Potency,[1],inactive
same,Potency,[2],inactive
CCNC1(C(N)=O)CN(c2nc(C)nc3c(-c4ccc(Cl)cc4)c(-c4ccccc4Cl)nn23)C1,Potency,[1],20.5 µM (active)
CC(=O)S[C@@H]1CC2=CC(=O)CC[C@]2(C)[C@H]2CC[C@@]3(C)[C@@H](CC[C@@]34CCC(=O)O4)[C@H]12,Potency,[3],inactive
same,outcome,[4],inactive
same,outcome,[5],inactive
same,Potency,[6],inactive
CCC(C)CC(=O)OC1C(=O)C(CO)=CC(O)C1C(C)C (configuration not stated),Potency,[1],2.58 µM (active)
same,Potency,[2],2.9 µM (active)
COc1cc(O)c2c(c1)/C=C/C[C@H](O)[C@H](O)C(=O)/C=C\C[C@H](C)OC2=O,Potency,[1],2.06 µM (active) and 2.58 µM (active)
same,Potency,[2],1.46 µM (active) and 1.83 µM (active)
CC(C)=CCC/C(C)=C/COCC1OC(n2ccc(=O)[nH]c2=O)C(O)C1O (configuration not stated),Potency,[1],4.01 µM (active)
same,Potency,[2],2.01 µM (active)
C/C(=C\CCC(C)C1=CCC2(C)OC3=C(CC12)C(=O)C(O)CC3)CO (configuration not stated),Potency,[1],inactive
same,Potency,[2],inactive
C=C1C(=O)O[C@@H]2C3=C(C)CCC[C@]3(C)CC[C@@]12O,Potency,[1],2.3 µM (active)
same,Potency,[2],1.29 µM (active)
C=C[C@@]1(C)CCC2C(=CCC3[C@]2(C)CCC[C@@]3(C)C(=O)O)C1 (some centres not stated),Potency,[1],inactive
same,Potency,[2],inactive
Cc1ccc(-c2c(C(=O)CCl)n(CCCO)c3ncnc(N)c23)cc1,Potency,[1],20.5 µM (active)
same,Potency,[2],23 µM (active)
C=C1C(=O)O[C@@H]2[C@H]3C(C)=CC(=O)C3=C(C)CC[C@@H]12,Potency,[1],2.9 µM (active)
same,Potency,[2],2.05 µM (active)
C=C1C(=O)O[C@@H]2[C@H]3C(C)=CC(=O)C3=C(C)[C@@H](OC(=O)/C(C)=C\C)[C@H](O)[C@@H]12,Potency,[2],3.58 µM (active)
C[C@H]1CC[C@@]2(OC1)O[C@H]1CC3[C@@H]4CC[C@@H]5C[C@@H](O[C@@H]6O[C@H](CO)[C@@H](O[C@@H]7O[C@@H](C)[C@H](O)[C@@H](O)[C@H]7O)[C@H](O)[C@H]6O[C@@H]6O[C@H](CO)[C@@H](O)[C@H](O)[C@H]6O)CC[C@]5(C)C4CC[C@]3(C)[C@H]1[C@@H]2C (some centres not stated),Potency,[1],3.88 µM (active)
same,Potency,[2],3.88 µM (active)
COC(=O)CC1OC(C)C2=C(O)c3c(O)cccc3C(=O)C23OC13 (configuration not stated),Potency,[1],2.84 µM (active)
same,Potency,[2],2.01 µM (active)
O=C(Nc1ncc([N+](=O)[O-])s1)c1ccccc1O,Potency,[1],inactive
C=CC(=O)Nc1ccc(CN2C(=O)N(c3cc(OC)cc(OC)c3)Cc3cnc(Nc4ccc(N5CCN(C)CC5)cc4)nc32)cc1,Potency,[1],1.46 µM (active)
same,Potency,[2],0.817 µM (active)
CC1OC2OC(=O)C3(C)CC4C5(CO5)C5=CC(=O)OC(C)(C)C5=CC(=O)C4(C)C(C1=O)C23 (configuration not stated),Potency,[2],8.93 µM (active)
C=C1C(=O)O[C@@H]2C(OC(=O)/C(C)=C\C)/C(C)=C\C(=O)/C=C(\C)C[C@H](O)[C@@H]12 (some centres not stated),Potency,[1],2.26 µM (active)
same,Potency,[2],1.6 µM (active)
C[C@]12CC[C@@H]3c4ccc(OS(=O)(=O)O)cc4CC[C@H]3[C@@H]1CCC2=O,Potency,[3],8.49 µM (active)
same,outcome,[4],inactive
same,outcome,[5],inactive
same,Potency,[6],inactive
same,outcome,[7],inactive
C/C=C(\C)C(=O)OC1C[C@@]2(COC(C)=O)O[C@H]2/C=C\[C@@]2(C)O[C@@H]2[C@H]2OC(=O)C(COC(C)=O)=C12 (some centres not stated),Potency,[1],8.93 µM (active)
same,Potency,[2],5.63 µM (active)
C=C(C)C(=O)OC1CC2(C)OC(=CC2=O)C(=C)CC2OC(=O)C(=C)C12 (configuration not stated),Potency,[1],0.8 µM (active)
same,Potency,[2],0.253 µM (active)
O=C(O)c1cc2ccccc2c(Cc2c(O)c(C(=O)O)cc3ccccc23)c1O,Potency,[3],4.44 µM (active)
same,outcome,[4],inactive
same,outcome,[5],inactive
same,Potency,[6],inactive
